The text below walks through data of PubChem BioAssay (Tox21).

Values joined by “and” are separate entries in the source; they are usually repeats but may differ in a detail not shown here. Equal entries are not always repeated. Inconclusive results are not listed. The source holds several records for some structures; these can differ, active in one and inactive in another. Active and inactive are the calls of the source. Unless noted, the call rests on the fitted dose curve; in most records, active means well fitted curve in the direction sought with a large enough effect in the repeat runs; inconclusive means weak or mixed curves; inactive means no such curve, though single readings can be large; an effect the other way counts as inactive or inconclusive.

The nature of experiment [1]: A CellTox Green Cytotoxicity Assay to monitor cytotoxicity in HEK293 cells - 32 hour (AID 1224881). Further: nearly all actives have a fitted effect of over 40% in size. Further: potency means the concentration at half of the fitted maximal effect. The gist of the method:
(§1)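 Homogeneous no-lysis format: HEK293 cell suspension mixed with CellTox Green reagent, seeded, incubated 5 h at 37 C/5% CO2, then dosed by pintool with compound in DMSO.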

The nature of experiment [2]: A CellTox Green Cytotoxicity Assay to monitor cytotoxicity in HepG2 cells - 0 hour (AID 1224882). Further: nearly all actives have a fitted effect of over 35% in size. The method, boiled down: (§2)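 Fluorescent DNA-binding dye, 600 HepG2 cells/well, 5 h preincubation then compound in DMSO; same plates read at 0–40 h, 37 C.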
The nature of experiment [3]: A CellTox Green Cytotoxicity Assay to monitor cytotoxicity in HepG2 cells - 32 hour (AID 1224883). Further: nearly all actives have a fitted effect of over 50% in size. Further: potency means the concentration at half of the fitted maximal effect. The method, boiled down:
as §2

The nature of experiment [4]: A CellTox Green Cytotoxicity Assay to monitor cytotoxicity in HEK293 cells - 8 hour (AID 1224884). Further: nearly all actives have a fitted effect of over 35% in size. Further: potency means the concentration at half of the fitted maximal effect. The gist of the method:
as §1

Experiment [5] in a line: qHTS RealTime-Glo MT Cell Viability Assay in HepG2 cells - 16 hour (AID 1224885). Further: nearly all actives have a fitted effect of over 50% in size. The method, boiled down:
(§3)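 Compound treatment began 5 h after plating HepG2 cells (600/well) with NanoLuc luciferase and prosubstrate. Plates stayed at 37 C for 40 h; luminescence was captured at six time points, 0 h through 40 h.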
A general note: qHTS replaces the single test concentration by a dilution series.

Experiment [6] is described as follows: qHTS RealTime-Glo MT Cell Viability Assay in HEK293 cells - 24 hour (AID 1224886). Further: top concentration of the series differs between compounds; nearly all actives have a fitted effect of over 50% in size. The method, boiled down: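 Quantitative high-throughput screen of the Tox21 10K library in HEK293: cells and RealTime-Glo reagents plated together, compound added at 5 h, luminescence monitored through 40 h at 37 C.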
Experiment [7] in a line: A CellTox Green Cytotoxicity Assay to monitor cytotoxicity in HEK293 cells - 16 hour (AID 1224888). Further: nearly all actives have a fitted effect of over 35% in size. The gist of the method:
as §1

Experiment [8] in a line: qHTS RealTime-Glo MT Cell Viability Assay in HepG2 cells - 0 hour (AID 1224889). Further: nearly all actives have a fitted effect of over 50% in size. The method, boiled down:
as §3

The nature of experiment [9]: A CellTox Green Cytotoxicity Assay to monitor cytotoxicity in HepG2 cells - 8 hour (AID 1224890). Further: nearly all actives have a fitted effect of over 45% in size. Further: potency means the concentration at half of the fitted maximal effect. The method, boiled down: as §2
The nature of experiment [10]: qHTS assay to identify small molecule antagonists of the estrogen receptor alpha (ER-alpha) signaling pathway using the BG1 cell line in the presence of 0.1 nM 17-beta-estradiol - cell viability counter screen (AID 1259241). Further: nearly all actives have a fitted effect of over 40% in size. The gist of the method:
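CellTiter-Fluor read (30 min, 37C) on ER-alpha/ERE-luc VM7Luc4E2 cells; 22 hr compound treatment; agonist 0.1 nM E2 final; same-well multiplex.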

Experiment [11] is described as follows: qHTS assay to identify small molecule antagonists of the androgen receptor (AR) signaling pathway using the MDA cell line in the presence of 0.5 nM R1881 - cell viability counter screen (AID 1259242). Further: nearly all actives have a fitted effect of over 45% in size. Further: potency means the concentration at half of the fitted maximal effect. The gist of the method: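 Human breast carcinoma MDA-kb2 cells, cultured without CO2, receive compounds alongside 0.5 nM (final) R1881 agonist. After 16 hr at 37C, viability is taken as live-cell protease signal.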

Experiment [12] is described as follows: qHTS assay to identify small molecule phospholipidosis (PLD) inducers (AID 1259344; active means well fitted curve in the direction sought with a large enough effect; an effect the other way counts as inactive or inconclusive). The method, boiled down:
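Cells (HepG2, 900 per well) attach for 4 h, receive LipidTOX Red and compound together, incubate 24 h at 37 C, are fixed 30 min with paraformaldehyde/Hoechst, then imaged at one site per well.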

Experiment [13] is described as follows: qHTS assay to identify small molecule HDAC inhibitors (AID 1259364).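 Further: wild-type HCT-116 cells with endogenous class I/II HDAC activity; top concentration of the series differs between compounds; nearly all actives have a fitted effect of over 45% in size.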 The method, boiled down: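 After a 2 hr compound incubation (37C, 5% CO2), HCT-116 cells seeded at 1,500/well the day before received HDAC-Glo reagent; signal read as luminescence after 30 min at room temperature.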
Experiment [14] in a line: qHTS assay to identify small molecule HDAC inhibitors - cell viability counter screen (AID 1259365). The method, boiled down:
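To flag cytotoxic hits, 1,500 wild-type HCT-116 cells per well, plated the day before, receive test compounds for 2hr at 37 C before CellTiter-Glo reagent and a luminescence read.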

The nature of experiment [15]: qHTS assay to identify small molecule agonists of the sonic hedgehog signaling (Shh) pathway - cell viability counter screen (AID 1259366). Further: nearly all actives have a fitted effect of over 50% in size. The gist of the method:
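Fluorescence from CellTiter-Fluor reports live cells in this counter screen. NIH/3T3-derived Gli1-Luc reporter cells receive test compounds for 24hr at 37C; reagent goes in at 23hr.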

Experiment [16] is described as follows: qHTS assay to identify small molecule agonists of the sonic hedgehog signaling (Shh) pathway (AID 1259368; calls by dose curve;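 further: NIH/3T3-derived 3T3Gli1-Luc cells carrying a stable Gli1-driven firefly luciferase reporter; series mostly up to about 92 µM; nearly all actives have a fitted effect of over 15% in size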). The gist of the method:
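Stable NIH/3T3 Gli1-Luc reporter clone; 24 hr cpd exposure after a 4 hr settling period; luminescence endpoint.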

Experiment [17] is described as follows: qHTS RealTime-Glo MT Cell Viability Assay in HEK293 cells - 8 hour (AID 1224887). The gist of the method: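 Measured as luminescence from the same continuously cultured HEK293 wells at successive time points (0, 8, 16, 24, 32, 40 h) after compound addition. Reagent present from seeding; dosing at 5 h; incubation 37 C.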
Experiment [18] addresses Estrogen receptor (Homo sapiens) (UniProt P03372). Kind of experiment: qHTS assay to identify small molecule antagonists of the estrogen receptor alpha (ER-alpha) signaling pathway using the BG1 cell line in the presence of 0.1 nM 17-beta-estradiol (AID 1259244). Further: nearly all actives have a fitted effect of over 50% in size. The gist of the method: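 Seeding of stripped-serum-adapted VM7Luc4E2 cells, 24 h attachment, compound transfer, then 0.1 nM final 17beta-estradiol; after 22 h incubation, ONE-Glo reagent and luminescence reading.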

Experiment [19] in a line: qHTS assay to identify small molecule antagonists of the sonic hedgehog signaling (Shh) pathway - cell viability counter screen (AID 1259367). Further: nearly all actives have a fitted effect of over 55% in size. The gist of the method:
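Cytotoxicity was assessed in parallel with Shh reporter activity by measuring live-cell protease fluorescence (CellTiter-Fluor) in NIH/3T3 cells stably carrying Gli1-Luc, treated with compound under conditioned medium stimulation for 23 hr plus 1 hr reagent incubation.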
On the % scale 0 is the no-effect control and ±100 the full control effect.

Sequence of Estrogen receptor (Homo sapiens) (P03372 whole entry, looked up): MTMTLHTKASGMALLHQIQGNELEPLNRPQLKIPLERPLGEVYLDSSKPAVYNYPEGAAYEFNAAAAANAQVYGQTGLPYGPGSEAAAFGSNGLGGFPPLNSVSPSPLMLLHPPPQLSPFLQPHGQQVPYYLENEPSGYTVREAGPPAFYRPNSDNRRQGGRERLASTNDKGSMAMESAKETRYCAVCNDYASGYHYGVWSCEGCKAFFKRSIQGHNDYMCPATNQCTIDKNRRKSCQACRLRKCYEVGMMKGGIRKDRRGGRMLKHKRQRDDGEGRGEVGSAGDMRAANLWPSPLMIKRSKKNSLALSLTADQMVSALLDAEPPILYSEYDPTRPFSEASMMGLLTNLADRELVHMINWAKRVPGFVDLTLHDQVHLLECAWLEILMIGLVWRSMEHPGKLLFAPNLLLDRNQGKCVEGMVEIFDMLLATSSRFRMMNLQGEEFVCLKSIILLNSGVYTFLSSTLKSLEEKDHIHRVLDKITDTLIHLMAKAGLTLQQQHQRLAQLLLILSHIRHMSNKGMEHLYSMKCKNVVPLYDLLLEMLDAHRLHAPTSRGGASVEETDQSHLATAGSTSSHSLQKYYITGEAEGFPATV

Take `NC[C@H](O)c1ccc(O)c(O)c1`: the Potency result in experiment [1], in experiment [2], in [3], in experiment [4], in [5] and in experiment [6] was “inactive” each time. Also, the Potency result in experiment [7], in experiment [8], in [9], in [10], in [11] and in experiment [12] was “inactive” in each case. Besides, the Potency result in experiment [13], in experiment [15] and in [16] was “inactive” each time. The molecule was classed as inactive in experiment [14].

For `c1ccc2cc3ccccc3cc2c1`, the Potency result in experiment [1], in experiment [2], in experiment [3], in [4], in experiment [5] and in experiment [6] was “inactive” in each case. The Potency result in experiment [17], in experiment [7], in experiment [8], in experiment [9], in experiment [10] and in experiment [11] was “inactive” in each case. The Potency entry in experiment [18], in experiment [15], in [19] and in experiment [16] was “inactive” throughout. In [14], the call was inactive.

Turning to `COC(=O)CC(=O)OC`, the Potency entry in [1], in [2], in experiment [3], in experiment [4], in experiment [5] and in [6] was “inactive” each time. Besides, the Potency entry in experiment [17], in [7], in [8], in experiment [9], in [11] and in experiment [18] was “inactive” each time. Further, the Potency entry in experiment [13], in [15], in experiment [19] and in [16] was “inactive” in each case. The result in experiment [14] was inactive.

Turning to `Cc1ccc(N)c([N+](=O)[O-])c1`, the Potency entry in [1], in experiment [2], in experiment [3], in [4], in experiment [5] and in experiment [6] was “inactive” throughout. The Potency entry in experiment [17], in [7], in [8], in experiment [9], in [11] and in [18] was “inactive” throughout. Also, the Potency result in [13], in experiment [15] and in experiment [16] was “inactive” in each case. For the same molecule, the molecule was called inactive in experiment [14].

For `O=[Se](O)O`, the Potency in [1] is 39 µM (active); in experiment [3], 24.6 µM (active); in experiment [11], 13.7 µM (active). In addition, the cytotoxicity increase in experiment [1] is -8.61% [at 15.8 µM] (inactive); in [3], 9.15% [at 15.8 µM] (inactive). For the same molecule, the Potency entry in experiment [2], in experiment [4], in [5], in experiment [7], in experiment [8] and in experiment [9] was “inactive” throughout. The Potency result in experiment [13], in experiment [15], in experiment [19] and in experiment [16] was “inactive” each time. Also, in experiment [6], the activity change, negative = cytotoxicity was -26.2% [at 15.8 µM] (inactive). Further, the viability change, negative = cytotoxic in experiment [11] was -4.23% [at 19 µM] (inactive). Further, the activity change, negative = inhibition in experiment [18] was -20.4% [at 19 µM] (inactive). In addition, the result in experiment [14] was inactive.

For `IC(I)I`, the Potency entry in [1], in experiment [2], in experiment [3], in [4], in [5] and in experiment [6] was “inactive” throughout. For the same molecule, the Potency entry in [17], in [7], in [8], in experiment [9], in experiment [11] and in [12] was “inactive” throughout. Also, the Potency entry in [13], in [15], in experiment [19] and in experiment [16] was “inactive” each time. The result in [14] was inactive.

For `Cc1ccc(C(C)(C)C)c(O)c1`, the Potency in experiment [1] is 23.8 µM (active) and 21.9 µM (active); in experiment [3] it was 38.9 µM (active); in experiment [4], 18.9 µM (active) and inactive; in experiment [9], “inactive and 43.6 µM (active)”. In addition, the Potency result in experiment [2], in experiment [5], in [6], in experiment [17], in experiment [8] and in experiment [10] was “inactive” each time. Also, the Potency entry in experiment [11], in experiment [18], in [13] and in experiment [16] was “inactive” throughout. Further, the molecule was classed as inactive in experiment [14].

For the molecule `COC(=O)c1ccc(C)cc1`, the Potency entry in experiment [1], in [2], in experiment [3], in experiment [4], in [5] and in experiment [6] was “inactive” each time. Besides, the Potency result in experiment [17], in experiment [7], in experiment [8], in experiment [9], in experiment [10] and in experiment [11] was “inactive” throughout. Moreover, the Potency entry in experiment [18], in [13], in experiment [15], in [19] and in experiment [16] was “inactive” in each case. The result in [14] was inactive.
